High-throughput results: PubChem, National Center for Advancing Translational Sciences (NCATS)
Sampled rows, rich in hits. Any-hit rate of the full collection: about 15%.
Pf growth 48h: Primary qHTS for delayed death inhibitors of the malarial parasite plastid, 48 hour incubation; P. falciparum luciferase growth in erythrocytes, 48 h; Potency, µM (highest dose often 28.7 µM), inactives show at the highest dose activity change, negative = inhibition, actives largely listed as inhibitors; actives 5.9% (n = 310,000); AID 504832, 2011; also: potency is read from the fitted curve at half-maximal effect; % is scaled to controls: 0 for no effect and ±100 for the full control effect
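Cell-based growth assay: transgenic P. falciparum expressing firefly luciferase, cultured in red cells within RPMI 1640 containing 0.5% w/v Albumax, 24 mM bicarbonate and gentamycin. A drop in luciferase activity indicates inhibition.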
HCMV antiviral: qHTS Assay for inhibitors of the human cytomegalovirus (HCMV) | activity change, negative = inhibition, % at 57.5 µM | HFF cells, HCMV-luciferase reporter, 72 h; stronger effect = lower value | actives 4.5% (n = 410,000) | AID 1259415, 2018; in the data active = activity change below about -60%; inconclusive = no clear call, values can overlap the other calls; inactive = above about -39%; also: % is scaled to controls: 0 for no effect and ±100 for the full control effect
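Two compound doses tested in HFFs infected with HCMV-luciferase, MOI 1 PFU/cell, 72 h at 37C. Lysate luminescence read with OneGlo; data normalized against buffer-only and 10uM Salinomycin inhibitor controls.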
Pf growth 96h: Primary qHTS for delayed death inhibitors of the malarial parasite plastid, 96 hour incubation; actives 6.9% (n = 320,000); AID 504834, 2011; P. falciparum luciferase reporter growth, 96 h; Potency, µM (titrated, usually from 28.7 µM), for inactives: at the highest dose activity change, negative = inhibition, actives largely listed as inhibitors; also: potency is read from the fitted curve at half-maximal effect; % is scaled to controls: 0 for no effect and ±100 for the full control effect
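Luminescence readout: decreased luciferase signal marks inhibited growth of reporter-expressing P. falciparum in infected red cells (2% hematocrit, 0.05% parasitemia final), exposed to compound two generations (96 h, 37 C, 5% CO2).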
HCV inhibitor: qHTS Assay for Inhibitors of Hepatitis C Virus (HCV). AID 651820, 2012. Potency, µM (top dose mostly 41.8 µM), for the others: at the top dose activity change, negative = inhibition, usual class: inhibitors. Huh7.5.1 HCVcc-Cre infection, luciferase reporter, 44 h. actives 3.4% (n = 340,000); also: potency is read from the fitted curve at half-maximal effect; % is scaled to controls: 0 for no effect and ±100 for the full control effect
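Seed cells (1,000/well) for 4 h; treat with compound and infect with HCVcc-Cre, moi about 0.5. Incubate 44 h, then detect luciferase activity.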
Sm TGR block: qHTS Assay for the Inhibitors of Schistosoma Mansoni Peroxiredoxins | purified TGR, DTNB reduction, TNB absorbance 405 nm | Potency, µM (series often up to 114 µM), inactives show at the top dose activity change, negative = inhibition, hits mostly inhibitors | actives 3% (n = 360,000) | AID 485364, 2010; also: potency is read from the fitted curve at half-maximal effect; % is scaled to controls: 0 for no effect and ±100 for the full control effect; nearly all actives have a fitted effect of over 60% in size
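Kinetic colorimetric format: TGR-catalysed, NADPH-driven DTNB reduction monitored via TNB absorbance. Enzyme dispensed at 20 nM; compound exposure 15 min at room temperature before reaction start.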
SARS PLpro yeast: qHTS of Yeast-based Assay for SARS-CoV PLP | actives 0.19% (n = 330,000) | S. cerevisiae expressing SARS-CoV PLpro, growth rescue | Potency, µM (series often up to 32.9 µM), for the others: at the top dose activity, positive = growth rescue, most hits filed as activators | AID 485353, 2010; calls by dose curve; also: potency is read from the fitted curve at half-maximal effect; 0% is about no effect; nearly all actives have a fitted effect of over 55% in size
* = called active by the depositor; u = inconclusive; x = not tested or not shown. Unless noted, calls follow the shape of the dose curve; as a rule, active = well fitted curve in the direction sought with a large enough effect; inconclusive = small, poorly fitted or top-dose-only effect, or another doubt; inactive = no such curve, though single readings can be large; an effect the other way counts as inactive or inconclusive.

SMILES	Pf growth 48h	HCMV antiviral	Pf growth 96h	HCV inhibitor	Sm TGR block	SARS PLpro yeast
O=C(Nc1ccc2c(c1)OCCO2)C1c2ccccc2OCC(=O)N1CCCN1CCOCC1 (centres undefined)	x	4	x	x	x	x
COc1cccc(NC(=O)CN2CCN(S(=O)(=O)c3ccc(C(C)C)cc3)CC2)c1	u	-21	12µM*	-3%	0%	-5%
Cc1ccc(S(=O)(=O)N2CCN(C(=O)CN3C(=O)NC4(CCCC4)C3=O)CC2)c(C)c1	u	-28	-4%	21%	-1%	1%
COc1ccc(-c2nc3cc(C)ccn3c2NCC2CCCO2)cc1OC (centres undefined)	x	30	x	13%	x	x
CC1(C)CC(=O)C2=C(C1)c1c(ccc3ccccc13)NC2c1ccc(Br)o1 (centres undefined)	x	-36	u	-23%	-32%	2%
COCc1nc2oc3ccccc3c(=O)c2cc1C(=O)OC	147%	x	168%	8%	-10%	1%
COC(=O)c1c(NC(=O)c2nc3nc(C)cc(C(F)F)n3n2)sc2c1CCC2	u	-27	5.2µM*	10µM*	-1%	9%
CCOC(=O)c1cnc2ccc(OCC)cc2c1N1CCN(c2ccccc2OC)CC1	x	x	36%	u	0%	-33%
COc1ccccc1NCC(=O)N/N=C/c1c(O)ccc2ccccc12	u	-95*	0%	2.8µM*	-34%	0%
CCOC(=O)C[C@@H]1OC[C@H](CO)N1S(=O)(=O)c1ccc(C)cc1	x	-11	x	x	x	x
CC(=O)COc1nc2c(c(-c3ccco3)c1C#N)CCc1ccccc1-2	12µM*	x	12µM*	11µM*	45µM*	1%
COc1ccccc1N1CCN(C2=Nc3cccc4cccc2c34)CC1	338%	-6	19%	13µM*	13%	2%
CCN1C[C@@H]2[C@@H]3C(=O)N(C)C(=O)[C@@H]3[C@](C)(C1=O)N2C(=O)c1ccc(Cl)c(Cl)c1	x	-13	x	20%	x	x
CO[C@@]12[C@@H]3N[C@@H]3CN1C1=C(C(=O)C(N)=C(C)C1=O)[C@@H]2COC(N)=O	x	-97*	x	u	x	x
COc1cccc(N2CCN(CC(=O)Nc3ccc(S(=O)(=O)N4CCCCCC4)cc3)CC2)c1	12µM*	-35	u	u	-5%	0%
CCOC(=O)C(=CNc1ccc(OC)cc1[N+](=O)[O-])C(=O)OCC	13%	20	-17%	u	-8%	0%
Cn1c(Cl)cnc1C(O)c1ccccc1 (centres undefined)	8%	-39	6.6µM*	3%	-12%	-1%
C=CCN(C)CC/C=C1\c2ccccc2CSc2ccccc21	u	-6	u	u	-30%	-20%
CN1CCN(C2=C(Cl)C(=O)N(c3ccc(Cl)cc3)C2=O)CC1	u	x	x	0%	u	-4%
COCC(=O)N(Cc1cc2cccc(C)c2[nH]c1=O)c1ccccc1	-1%	0	14%	5%	3%	6%
Cc1ccc(CSCCNS(C)(=O)=O)cc1	20%	-23	x	10%	0%	-2%
O=C(Nc1ccc2nc(C3CC3)n(Cc3ccc(F)cc3)c(=O)c2c1)c1ccco1	1.9µM*	-69*	x	22µM*	1%	-4%
CC(=O)/C=C1\OCc2cc(OCc3ccccc3)ccc21	x	63	x	x	x	x
COC(CNC(=O)c1ccc(CS(=O)(=O)c2ccccc2)o1)OC	3%	-8	u	-2%	18µM*	-1%
Cc1ccc(NC(=O)C(C)c2cccc(C(=O)c3ccccc3)c2)cc1O (centres undefined)	-20%	-62*	u	u	-6%	0%
SMILES	Pf growth 48h	HCMV antiviral	Pf growth 96h	HCV inhibitor	Sm TGR block	SARS PLpro yeast
COc1ccc(N(C(=O)c2snc(C(N)=O)c2N)C(C(=O)NC2CCCC2)c2ccco2)cc1 (centres undefined)	u	-38	-25%	-20%	-10%	-1%
CNC(=O)CN(Cc1ccccc1)S(=O)(=O)c1ccc(Cl)cc1	3%	15	u	13%	-4%	4%
COc1ccc(CCNC(=O)c2ccc(CS(=O)(=O)c3ccc(C)cc3)o2)cc1OC	x	-28	u	14µM*	-9%	2%
CC(=O)c1c(C)[nH]c(C(=O)OCc2cccc(C)c2)c1C	46%	-16	103%	16µM*	1%	-16%
COc1ccccc1C(=O)NC(=O)Nc1c(C)cc(C)cc1C	-24%	u	44%	13µM*	13%	-4%
CCOC(=O)Cn1nc(-c2ccccc2)nc1-c1ccccc1	43%	56	x	3%	0%	-3%
COc1ccc(/C=N/Nc2cc(C)nc3ccc(Br)cc23)cc1	0.26µM*	-98*	0.47µM*	6.3µM*	-6%	-2%
CN(CC(=O)Nc1ccc(N2CCOCC2)cc1)C(=O)CCNC(=O)c1ccc(Br)cc1	-11%	-8	-1%	4%	-9%	-6%
O=C(NCCc1cccc(Cl)c1)c1ccc(OC2CCN(Cc3ccccn3)CC2)cc1	1%	-71*	u	u	-27%	-1%
Cc1ccc(-c2nnc(N3CCCCC3)c3ccccc23)cc1S(=O)(=O)NCC1CCCO1 (centres undefined)	4.7µM*	u	x	u	-16%	1%
O=C1c2ccccc2C(c2nnnn2Cc2ccccc2)N1C1CC1 (centres undefined)	x	-20	x	x	x	x
COc1cccc(NC(=O)CSc2nccn2C2CCCC2)c1	x	-19	x	x	-6%	x
COc1cc(NC(=O)CCn2nc(C)c(S(=O)(=O)N3CCCCC3)c2C)cc(OC)c1OC	x	23	x	x	-8%	x
CC(C)CCNC(=O)CN(Cc1ccc2c(c1)OCO2)C(=O)Cn1nnc(-c2cccs2)n1	-19%	5	u	u	-10%	-3%
CCC(=O)N1CCCc2cc(S(=O)(=O)N3CCCc4ccccc43)ccc21	u	-38	-7%	10µM*	6%	-3%
